From the antibiotic and cytotoxicity screens of Wong et al. (2023)
Hit rate of the full screen: of about 39,000 compounds, about 3,300 (8.5%) were called active. The sample holds actives, similar compounds and a random draw of the others, so the mix is not that of the screen.

Tested on: HepG2
Experiment: cytotoxicity call (relative viability < 0.9)
Conditions: 10 µM

SMILES | cytotoxicity call
O=C(c1cccc2ccccc12)N(C1CCCC1)C1CCCC1 | inactive
CC(C)NC(=O)N(C)C[C@@H]1OCCCC[C@@H](C)Oc2ccc(NC(=O)Nc3cccc4ccccc34)cc2C(=O)N([C@H](C)CO)C[C@@H]1C | inactive
C[C@H]1CN([C@@H](C)CO)C(=O)c2cc(NC(=O)Cn3cnnn3)ccc2O[C@H]1CN(C)S(=O)(=O)c1ccc(F)cc1 | inactive
O=C(NCCN1CCOCC1)[C@@H]1c2ccccc2C(=O)N(C2Cc3ccccc3C2)[C@H]1c1ccc(CO)cc1 | inactive
Cc1ccc(S(=O)(=O)N2C[C@H](O)COC[C@@H]3O[C@H](CC(=O)N4CCc5ccccc5C4)CC[C@H]32)cc1 | inactive
C[C@@H]1CN([C@H](C)CO)C(=O)CCCn2cc(nn2)CO[C@@H]1CN(C)C(=O)Nc1ccc(N2CCCCC2)cc1 | inactive
C[C@@H]1CCCCO[C@H](CN(C)C(=O)Nc2ccc(C(F)(F)F)cc2)[C@H](C)CN([C@@H](C)CO)C(=O)c2cc(NS(=O)(=O)c3ccc(F)cc3)ccc2O1 | active
CC(C)(C)c1ccc(NC(=O)N[C@H]2CCCc3ccccc32)cc1 | active
CN1C(=O)c2cc(NC(=O)c3cnccn3)ccc2OC[C@H]2O[C@@H](CC(=O)N[C@H]3CCN(Cc4ccccc4)C3)CC[C@H]21 | inactive
C[C@@H]1CN([C@H](C)CO)C(=O)c2c(c3ccccc3n2C)-c2ccccc2CO[C@H]1CN(C)C(=O)Nc1ccccc1C(F)(F)F | inactive
C[C@H](CO)N1C[C@H](C)[C@@H](CN(C)S(=O)(=O)c2cn(C)cn2)OCc2ccccc2-c2c(n(C)c3ccccc23)C1=O | inactive
O=C(O)C[C@@H]1C(=O)O[C@H]2[C@@H](OC(=O)c3cc(O)c(O)c(O)c3)[C@H](OC(=O)c3cc(O)c(O)c4c3[C@H]1[C@H](O)C(=O)O4)[C@H](OC(=O)c1cc(O)c(O)c(O)c1)O[C@@H]2COC(=O)c1cc(O)c(O)c(O)c1 | active
CC(C)NC(=O)Nc1ccc2c(c1)C(=O)N([C@H](C)CO)C[C@H](C)[C@H](CN(C)S(C)(=O)=O)OCCCC[C@H](C)O2 | inactive
NC(=O)CC[C@H](N)C(=O)O | inactive
C[C@@H]1CCCCO[C@@H](CN(C)Cc2ccc(Cl)c(Cl)c2)[C@@H](C)CN([C@H](C)CO)C(=O)c2cc(NS(=O)(=O)c3cccs3)ccc2O1 | inactive
CCc1c(C)[nH]c(N2CCOCC2)nc1=O | inactive
CC(CN1c2ccccc2Sc2ccccc21)N(C)C.Cl (configuration not stated) | active
C[C@@H]1CN([C@H](C)CO)C(=O)c2cccc(NS(C)(=O)=O)c2O[C@@H]1CN(C)C(=O)Nc1ccc(F)cc1 | inactive
CC(C)[C@@H](N)C(=O)O | inactive
C[C@H]1CN([C@@H](C)CO)C(=O)c2cc(NS(=O)(=O)c3ccc(F)cc3)ccc2O[C@@H]1CN(C)S(=O)(=O)c1ccc(F)cc1 | inactive
CCCN(C)C[C@H]1OCCCC[C@H](C)Oc2ccc(NS(C)(=O)=O)cc2C(=O)N([C@H](C)CO)C[C@H]1C | inactive
COc1ccc([Si](C)(C)[C@@H]2[C@@H](CC(=O)N3Cc4ccccc4C[C@H]3CO)O[C@]3(C(=O)N(Cc4cccc(N5CCC5=O)c4)c4ccccc43)[C@H]2C)cc1 | inactive

SMILES | cytotoxicity call
CCCCC(=O)OC1CCC2C3CCc4cc(O)ccc4C3CCC12C (configuration not stated) | inactive
C[C@@H]1CN([C@@H](C)CO)C(=O)c2cccc(NC(=O)c3cnccn3)c2O[C@H]1CN(C)Cc1ccccc1 | inactive
C[C@@H]1CN([C@@H](C)CO)C(=O)Cc2cc(NC(=O)Nc3ccc4c(c3)OCO4)ccc2O[C@@H]1CN(C)Cc1ccc(C(=O)Nc2ccccc2N)cc1 | active
C[C@@H]1CCCCO[C@@H](CN(C)CC2CCCCC2)[C@H](C)CN([C@H](C)CO)C(=O)c2cc(NC(=O)C3CCCCC3)ccc2O1 | inactive
CCS(=O)(=O)Nc1ccc2c(c1)C(=O)N(C)[C@@H]1CC[C@@H](CC(=O)NCc3ccccc3F)O[C@H]1CO2 | inactive
Cc1ccc(S(=O)(=O)Nc2ccc3c(c2)C(=O)N([C@H](C)CO)C[C@H](C)[C@@H](CN(C)S(C)(=O)=O)OCCCC[C@@H](C)O3)cc1 | inactive
C[C@@H]1CN([C@H](C)CO)C(=O)Cc2cc(NC(=O)C3CCCCC3)ccc2O[C@H]1CN(C)C(=O)Nc1cccc2ccccc12 | inactive
C[C@H]1CCCCO[C@@H](CN(C)CC2CCCCC2)[C@@H](C)CN([C@@H](C)CO)C(=O)c2cc(NC(=O)c3ccccc3)ccc2O1 | inactive
Cc1noc(C)c1NC(=O)N[C@H]1CC[C@H](CC(=O)N2CCN(C)CC2)O[C@@H]1CO | inactive
COc1ccc(S(=O)(=O)Nc2cccc3c2O[C@H](CN(C)S(=O)(=O)c2ccccc2)[C@H](C)CN([C@@H](C)CO)C3=O)cc1 | inactive
COc1ccc(S(=O)(=O)Nc2ccc3c(c2)C(=O)N([C@H](C)CO)C[C@H](C)[C@@H](CN(C)Cc2ccc(C(F)(F)F)cc2)OCCCC[C@H](C)O3)cc1 | inactive
O=C(CCNc1n[nH]c(=O)[nH]c1=O)N1CCOCC1 | active
Cc1noc(C)c1S(=O)(=O)Nc1ccc2c(c1)C(=O)N([C@H](C)CO)C[C@@H](C)[C@H](CN(C)CC1CCCCC1)OCCCC[C@@H](C)O2 | inactive
C[C@H](NC(=O)N(C)C[C@@H]1OCc2ccccc2-c2ccccc2C(=O)N([C@H](C)CO)C[C@@H]1C)c1ccccc1 | inactive
C[C@H]1CC=CC[C@H](c2ccc3c(c2)OCO3)NC(=O)[C@@H](Cc2ccccc2)N(C)C(=O)c2ccccc2O1 | inactive
COCC(=O)N1CC[C@]2(CC1)CN(Cc1cccc(c1)OC)[C@@H](CO)c1c2c2ccc(cc2n1C)OC | inactive
C[C@@H]1CN([C@@H](C)CO)C(=O)Cc2cc(NC(=O)Nc3ccc(C(F)(F)F)cc3)ccc2O[C@@H]1CN(C)Cc1ccc(C(F)(F)F)cc1 | active
Cc1noc(C)c1NC(=O)Nc1ccc2c(c1)CC(=O)N([C@H](C)CO)C[C@@H](C)[C@H](CN(C)Cc1ccc(-c3ccccc3)cc1)O2 | inactive
O=C(OC1Cc2c(O)cc(O)cc2OC1c1cc(O)c(=O)c2c(O)c(O)cc(C3Oc4cc(O)cc(O)c4CC3O)c2c1)c1cc(O)c(O)c(O)c1 (configuration not stated) | inactive
C[C@H](CO)N1C[C@H](C)[C@H](CN(C)C(=O)c2ccncc2)OCCCC[C@H](C)Oc2ccc(NS(=O)(=O)c3ccc(Cl)cc3)cc2C1=O | inactive
N[C@@H]1CC(=O)N(c2ccc(F)cc2)C1 | inactive
O=C(C[C@@H]1CC[C@@H]2[C@H](COC[C@@H](O)CN2S(=O)(=O)c2ccc(Cl)cc2)O1)N[C@@H]1CCN(Cc2ccccc2)C1 | inactive

SMILES | cytotoxicity call
Cc1ccc(S(=O)(=O)N(C)C[C@H]2Oc3ccc(NS(=O)(=O)c4cccs4)cc3CC(=O)N([C@H](C)CO)C[C@H]2C)cc1 | inactive
CC(C)c1cc(C(C)C)c(CC(=O)NS(=O)(=O)Oc2c(C(C)C)cccc2C(C)C)c(C(C)C)c1 | active
COc1cccc(CN(C)C[C@@H]2OCc3ccccc3-c3c(n(C)c4ccccc34)C(=O)N([C@@H](C)CO)C[C@H]2C)c1 | inactive
C[C@H](CO)N1C[C@H](C)[C@@H](CN(C)Cc2ccc(C(F)(F)F)cc2)Oc2ccc(NC(=O)Nc3ccc4c(c3)OCO4)cc2C1=O | inactive
O=C(C[C@H]1C[C@H]2c3cc(NS(=O)(=O)c4ccc(F)cc4)ccc3O[C@H]2[C@@H](CO)O1)NCc1ccccn1 | inactive
C[C@H]1CN([C@@H](C)CO)C(=O)c2cc(NC(=O)CCC(F)(F)F)ccc2O[C@@H]1CN(C)Cc1ccc(C(F)(F)F)cc1 | inactive
COc1cccc(-c2cccc(-c3nc(C(=O)NCC(F)(F)F)cc4c3[C@@H](CCO)N([S@](=O)C(C)(C)C)C4)c2)c1 | inactive
C[C@@H]1CN([C@@H](C)CO)C(=O)c2cc(NC(=O)Nc3ccc(C(F)(F)F)cc3)ccc2O[C@@H]1CN(C)C(=O)Nc1ccc2c(c1)OCO2 | active
C[C@H](CO)N1C[C@H](C)[C@@H](CN(C)Cc2ccc(O)cc2)OCc2ccccc2-c2c(n(C)c3ccccc23)C1=O | inactive
CC1CCC2(OC1)OC1CC3C4CCC5CC(O)CCC5(C)C4CCC3(C)C1C2C (configuration not stated) | inactive
CCc1ccc(/C=C2\SC(=O)N(CCCCCCNC(=O)c3ccccc3Nc3ccc([N+](=O)[O-])c4nonc34)C2=O)cc1 | active
C[C@@H]1CN([C@H](C)CO)C(=O)c2cc(NC(=O)Nc3ccccc3)ccc2O[C@H]1CN(C)Cc1ccc(Cl)c(Cl)c1 | inactive
c1ncc(CC2CCNCC2)[nH]1 | inactive
C[C@H]1CN([C@@H](C)CO)C(=O)c2cc(NC(=O)Nc3ccc(F)cc3)ccc2O[C@H]1CN(C)Cc1ccc(-c2ccccc2)cc1 | inactive
C=CC1=C(C(=O)O)N2C(=O)[C@@H](NC(=O)/C(=N\OCC(=O)O)c3csc(N)n3)[C@H]2SC1 | inactive
CCS(=O)(=O)Nc1ccc2c(c1)CC(=O)N2 | inactive
C[C@H](CO)N1C[C@H](C)[C@H](CN(C)Cc2ccc3c(c2)OCO3)Oc2ccc(NC(=O)Nc3ccc(C(F)(F)F)cc3)cc2C1=O | active
C[C@@H]1CCCCO[C@@H](CN(C)C(=O)Nc2cccc3ccccc23)[C@H](C)CN([C@H](C)CO)C(=O)c2cc(N(C)C)ccc2O1 | inactive
COc1ccc(S(=O)(=O)Nc2ccc3c(c2)C(=O)N([C@@H](C)CO)C[C@H](C)[C@@H](CN(C)Cc2ccccc2)OCCCC[C@@H](C)O3)cc1 | inactive
COC(=O)[C@@H](NC(=O)Cn1cc(COc2ccccc2/C=C(C)/C=C/C(=O)NO)nn1)c1ccccc1 | active
COc1ccc(CN(C)C[C@H]2OCCCC[C@H](C)Oc3ccc(NS(=O)(=O)c4ccc(F)cc4)cc3C(=O)N([C@@H](C)CO)C[C@@H]2C)cc1 | inactive
COc1cc2c3cc1Oc1cc(ccc1O)C[C@@H]1c4c(cc(OC)c(O)c4Oc4ccc(cc4)C[C@@H]3N(C)CC2)CC[N+]1(C)C | inactive
